KB-3-1 tox: kills parental KB-3-1 adenocarcinoma cells; KB-3-1 viability, CellTiter-Glo ATP luminescence, 72 h; Potency, µM (titrated, usually from 46.1 µM), most hits filed as cytotoxic; hit rate 1.4% among 400,000; AID 1347075; further: nearly all actives have a fitted effect of over 60% in size
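Using CellTiter-Glo luminescence, growth of non-resistant KB-3-1 adenocarcinoma cells is assessed 72 h after pin-tool compound addition at 37 °C. Normalized responses across the concentration series yield fitted curves.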
SW480 rereplic: induces DNA re-replication in SW480 colon adenocarcinoma cells; SW480 DNA re-replication, Hoechst DNA content imaging, 48 h; Potency, µM (top dose mostly 46.1 µM), actives largely listed as activators; hit rate 1.8% among 340,000; further: nearly all actives have a fitted effect of over 55% in size
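DNA re-replication was detected as more nuclei of elevated Hoechst intensity after 48 hr exposure to compound (23 nL pinned per well of 250 cells).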
KB-V1 cytotox: KB-V1 MDR subline cytotoxicity | hit rate 3.4% among 400,000 | Potency, µM (doses to about 46.1 µM), usual class: cytotoxic | KB-V1 MDR cells viability, CellTiter-Glo, 72 h | AID 1347076; further: nearly all actives have a fitted effect of over 60% in size
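KB-V1 MDR subline cells in DMEM (phenol-red free, 10% FBS) exposed to compounds in qHTS concentration series for 72 h at 37 degrees C. Viability read by CellTiter-Glo luminescence; concentration-effect curves fitted after normalization and correction.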
MCF10A rereplic: induces DNA re-replication in MCF 10a normal breast cells | MCF 10A DNA re-replication, Hoechst nuclear intensity, 48 h | Potency, µM (top dose mostly 46.1 µM), actives largely listed as activators | hit rate 2.9% among 350,000 | AID 624296; further: nearly all actives have a fitted effect of over 50% in size
IL1B secr inh: blocks inflammasome-driven IL-1 beta release; AID 743279; THP-1 LPS/ATP IL-1B secretion, AlphaLISA, 16 h; hits give low values; hit rate 4.7% among 360,000; activity change, % at 57.5 µM; in the data active means activity change below about -50%; inconclusive means mostly about -30% to -49%
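THP-1 cells pretreated 1 hr with compounds (up to 57.5 uM final), then stimulated with LPS (250 ng/mL final) plus ATP (1.25 mM final); secreted IL-1B measured by AlphaLISA after 16 hr, decreased signal indicating inhibition.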
Hits are given with their value; [ ] = dose if it differs, or a comment. This is a sample that favours compounds with a hit; in the whole collection about 9.9% have one here. Unless noted, the call rests on the fitted dose curve; in most records, active means well fitted curve in the direction sought with a large enough effect; inconclusive means small, poorly fitted or top-dose-only effect, or another doubt; inactive means no such curve, though single readings can be large; an effect the other way counts as inactive or inconclusive.

`Cc1cc(F)ccc1C(O)c1ncc(-c2ccc3ccccc3c2)[nH]1` (centres undefined) gave KB-3-1 tox inactive, KB-V1 cytotox inconclusive and IL1B secr inh inactive.
O=C(CN1C(=O)CCSc2ccccc21)Nc1ccc2c(c1)OCO2 was read as KB-3-1 tox inactive, SW480 rereplic inactive, KB-V1 cytotox 18µM, MCF10A rereplic inactive and IL1B secr inh inactive.
Screening CN(CC(=O)Nc1cccc(F)c1)CC(=O)Nc1cccc(S(=O)(=O)N2CCCCC2)c1 returned KB-3-1 tox inactive, SW480 rereplic inactive, KB-V1 cytotox inactive, MCF10A rereplic inactive and IL1B secr inh inactive.
Screening CCN1CCN(c2nc(Nc3ccccc3)nc(N)c2[N+](=O)[O-])CC1 returned KB-3-1 tox inactive, SW480 rereplic inactive, KB-V1 cytotox inactive, MCF10A rereplic inactive and IL1B secr inh inactive.
Nc1nnnn1/N=C\c1ccc(Cl)c([N+](=O)[O-])c1 was read as KB-3-1 tox inactive, SW480 rereplic inconclusive, KB-V1 cytotox inactive, MCF10A rereplic inconclusive and IL1B secr inh -61.
Screening Cc1ccc(OCc2nnc(SCC(=O)c3ccccc3)n2-c2ccccc2)cc1 returned KB-3-1 tox inactive, SW480 rereplic inactive, KB-V1 cytotox inactive, MCF10A rereplic inconclusive and IL1B secr inh -56.
Screening CCOc1ccc(-c2nonc2NC(=O)c2oc3c(C)c(C)ccc3c2C)cc1OCC returned KB-3-1 tox inactive and KB-V1 cytotox inactive.
For O=C(c1ccco1)N1CCN(Cc2cccc([N+](=O)[O-])c2)CC1 the results were KB-3-1 tox inactive, SW480 rereplic inactive, KB-V1 cytotox inactive, MCF10A rereplic inactive[9.22 µM] and IL1B secr inh inactive.
`COc1ccc(-n2nc3c(N4CCC(C(=O)NCc5ccccc5C)CC4)nnc(C)c3c2C)cc1` gave KB-3-1 tox inactive, SW480 rereplic inconclusive, KB-V1 cytotox inactive, MCF10A rereplic inconclusive and IL1B secr inh -95.
For Cc1ccc(S(=O)(=O)Oc2cccc(/C=N/n3cnnc3)c2)cc1 the results were KB-3-1 tox inconclusive, SW480 rereplic inconclusive, KB-V1 cytotox 18µM, MCF10A rereplic inconclusive and IL1B secr inh inactive.
For COC/C=C/C1=CC(=O)C[C@H](c2ccc3c(c2)OCO3)C1 the results were KB-3-1 tox inconclusive, SW480 rereplic inactive, KB-V1 cytotox inconclusive, MCF10A rereplic inconclusive and IL1B secr inh -96.
For CNc1nc(Nc2ccc(C(C)=O)cc2)nc(OC(C(F)(F)F)C(F)(F)F)n1 the results were KB-3-1 tox inactive, SW480 rereplic inactive, KB-V1 cytotox inactive, MCF10A rereplic inconclusive and IL1B secr inh -58.0.
Cc1ccc(NS(=O)(=O)c2ccc(-c3cnc(C4CC4)o3)cc2)cc1 was read as KB-3-1 tox 18µM, SW480 rereplic 18µM, KB-V1 cytotox inconclusive, MCF10A rereplic 10µM and IL1B secr inh inactive.
For CN(CC(=O)Nc1ccccc1)CC(=O)Nc1ccc(F)cc1 the results were KB-3-1 tox inactive, SW480 rereplic inactive, KB-V1 cytotox inactive, MCF10A rereplic inactive and IL1B secr inh inactive.
`Cc1ccc(N(Cc2ccccc2)C(=O)c2ccc(S(=O)(=O)N3CCOCC3)cc2)cc1` gave KB-3-1 tox inactive, SW480 rereplic inactive, KB-V1 cytotox inactive, MCF10A rereplic inactive and IL1B secr inh -59.6.
O=c1c2ccccc2nc(SCc2cccc(F)c2)n1Cc1ccco1 was read as KB-3-1 tox inconclusive, SW480 rereplic inactive, KB-V1 cytotox 7.3µM, MCF10A rereplic inconclusive and IL1B secr inh inactive.
COCCNc1nc(-c2cc3ccccc3o2)cs1 was read as KB-3-1 tox inactive, SW480 rereplic inactive, KB-V1 cytotox inconclusive, MCF10A rereplic inactive and IL1B secr inh -53.
`CC(=O)N1CCc2c(sc3c2c(=O)n(-c2ccc(C)cc2)c(=O)n3Cc2ccccc2C)C1` gave KB-3-1 tox inactive and KB-V1 cytotox inactive.

Screens from PubChem BioAssay.
